Measured values: PubChem BioAssay
For some of these results: Potency and affinity values are given separately. Calls of active or inactive are those of the source. Unless noted, how the calls were made is not given here.

Assays:
[1] = antimalarial activity against Dd2 strain (AID 2302;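 active means growth inhibition above 50% at the single 2 µM test dose, taken to imply half-maximal potency below 2 µM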;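 further: 0% = DMSO untreated growth and 100% = chloroquine plus artemisinin killed control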); details: P. falciparum Dd2 in RBCs, LDH growth readout, 72 h; at 2 µM; stronger effect = higher value
[2] = human hepatoma cell viability loss – ATP luminescence, cytotoxicity control for P. falciparum antimalarial project, primary screen (AID 2303;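 active means inhibition above 50%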;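 further: 0% = DMSO wells and 100% = digitonin-killed cells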); details: HepG2 viability, 24-48 h, at 10 µM, stronger effect = higher value
[3] = molecular target: L-lactate dehydrogenase (Plasmodium falciparum (isolate CDC / Honduras)) (UniProt Q27743); assay: PfLDH activity inhibition – cell lysate, 3D7 strain, counter-screen for P. falciparum growth inhibition project (AID 2304);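 further: 0% = vehicle and 100% = reference inhibitor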; details: P. falciparum 3D7 crude extract, LDH APAD/NBT absorbance; at 2 µM; stronger effect = higher value
[4] = inhibition of 3D7 malaria parasite growth – strain 3D7 (AID 2306);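 further: 0% = DMSO wells and 100% = chloroquine plus artemisinin control wells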; details: P. falciparum 3D7 erythrocytic growth, LDH absorbance, 72 h; at 2 µM; stronger effect = higher value
[5] = molecular target: Calcium-dependent protein kinase 1 (Plasmodium falciparum (isolate 3D7)) (UniProt P62344); assay: PfCDPK1 kinase inhibitors, biochemical, TCAMS library (AID 1159585; cut-off not given, nearly all actives have IC50 up to about 0.98 µM;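 further: inhibitors leave more ATP so luminescence rises with inhibition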); details: recombinant PfCDPK1, Kinase-Glo ATP depletion luminescence
[6] = molecular target: Plasmodium falciparum protein kinase 6 (PK6, PF3D7_1337100) (UniProt Q8IDW1); assay: PfPK6 kinase inhibitors, biochemical, TCAMS library (AID 1159586); details: recombinant PfPK6, Kinase-Glo ATP depletion luminescence
[7] = molecular target: Protein kinase 7 (PK7), Plasmodium falciparum 3D7 (PF3D7_0213400) (UniProt Q7YTF7); assay: inhibition of Plasmodium PK7 catalytic activity – biochemical, TCAMS antimalarial set, Kinase-Glo luminescence (AID 1159587); details: recombinant PfPK7, Kinase-Glo ATP depletion luminescence
[8] = molecular target: Calcium-dependent protein kinase 4 (Plasmodium falciparum (isolate 3D7)) (UniProt Q8IBS5); assay: PfCDPK4 kinase inhibitors, biochemical, TCAMS library (AID 1159588; cut-off not given, nearly all actives have IC50 up to about 0.91 µM); details: recombinant PfCDPK4, Kinase-Glo ATP depletion luminescence
Sequence of Calcium-dependent protein kinase 4 (Plasmodium falciparum (isolate 3D7)) (Q8IBS5 whole entry, looked up): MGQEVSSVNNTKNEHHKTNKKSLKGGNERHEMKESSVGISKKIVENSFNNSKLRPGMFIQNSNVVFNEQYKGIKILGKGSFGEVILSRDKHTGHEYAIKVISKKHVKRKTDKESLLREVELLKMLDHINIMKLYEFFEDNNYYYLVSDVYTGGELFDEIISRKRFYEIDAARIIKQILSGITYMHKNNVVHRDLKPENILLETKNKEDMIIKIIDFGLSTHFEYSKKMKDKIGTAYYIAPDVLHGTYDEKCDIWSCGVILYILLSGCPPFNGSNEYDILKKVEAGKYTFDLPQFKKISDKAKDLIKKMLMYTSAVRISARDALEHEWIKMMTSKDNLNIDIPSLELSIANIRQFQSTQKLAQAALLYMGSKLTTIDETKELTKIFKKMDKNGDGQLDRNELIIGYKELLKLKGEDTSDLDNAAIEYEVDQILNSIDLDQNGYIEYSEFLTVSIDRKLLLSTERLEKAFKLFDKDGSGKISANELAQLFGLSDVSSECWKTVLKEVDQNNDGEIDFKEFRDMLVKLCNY

Sequence of Plasmodium falciparum protein kinase 6 (PK6, PF3D7_1337100) (Q8IDW1 1-305): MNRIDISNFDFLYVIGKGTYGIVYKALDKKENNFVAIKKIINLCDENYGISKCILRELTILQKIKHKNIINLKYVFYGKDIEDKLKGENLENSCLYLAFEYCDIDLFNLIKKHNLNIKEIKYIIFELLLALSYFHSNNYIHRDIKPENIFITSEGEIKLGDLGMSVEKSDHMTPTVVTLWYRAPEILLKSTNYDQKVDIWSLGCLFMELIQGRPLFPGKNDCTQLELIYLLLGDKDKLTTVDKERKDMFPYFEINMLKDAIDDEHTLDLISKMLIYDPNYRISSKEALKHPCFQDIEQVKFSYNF
Sequence of L-lactate dehydrogenase (Plasmodium falciparum (isolate CDC / Honduras)) (Q27743 whole entry, looked up): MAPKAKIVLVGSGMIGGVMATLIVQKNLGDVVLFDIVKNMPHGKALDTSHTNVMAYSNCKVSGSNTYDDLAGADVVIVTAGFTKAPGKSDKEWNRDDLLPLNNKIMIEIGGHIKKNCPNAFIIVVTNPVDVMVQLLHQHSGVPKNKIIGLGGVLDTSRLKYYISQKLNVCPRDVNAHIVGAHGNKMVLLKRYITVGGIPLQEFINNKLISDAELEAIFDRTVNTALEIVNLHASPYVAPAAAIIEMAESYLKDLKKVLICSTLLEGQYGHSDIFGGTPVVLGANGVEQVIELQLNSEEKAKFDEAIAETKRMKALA
Sequence of Calcium-dependent protein kinase 1 (Plasmodium falciparum (isolate 3D7)) (P62344 whole entry, looked up): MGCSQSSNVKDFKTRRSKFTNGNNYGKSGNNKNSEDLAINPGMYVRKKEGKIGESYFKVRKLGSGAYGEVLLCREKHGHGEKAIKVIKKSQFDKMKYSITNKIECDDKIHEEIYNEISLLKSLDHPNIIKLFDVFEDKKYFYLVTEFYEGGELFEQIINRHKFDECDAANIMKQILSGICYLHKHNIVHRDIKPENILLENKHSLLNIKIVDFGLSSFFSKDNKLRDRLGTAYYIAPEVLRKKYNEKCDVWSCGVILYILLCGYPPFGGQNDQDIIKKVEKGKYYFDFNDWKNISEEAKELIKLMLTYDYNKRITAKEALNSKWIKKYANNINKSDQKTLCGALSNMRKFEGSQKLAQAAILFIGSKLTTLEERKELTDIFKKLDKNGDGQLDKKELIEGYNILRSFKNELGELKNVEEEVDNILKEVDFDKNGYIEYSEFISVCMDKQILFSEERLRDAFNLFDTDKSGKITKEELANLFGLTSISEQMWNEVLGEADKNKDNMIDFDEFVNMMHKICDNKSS
Sequence of Protein kinase 7 (PK7), Plasmodium falciparum 3D7 (PF3D7_0213400) (Q7YTF7 1-343): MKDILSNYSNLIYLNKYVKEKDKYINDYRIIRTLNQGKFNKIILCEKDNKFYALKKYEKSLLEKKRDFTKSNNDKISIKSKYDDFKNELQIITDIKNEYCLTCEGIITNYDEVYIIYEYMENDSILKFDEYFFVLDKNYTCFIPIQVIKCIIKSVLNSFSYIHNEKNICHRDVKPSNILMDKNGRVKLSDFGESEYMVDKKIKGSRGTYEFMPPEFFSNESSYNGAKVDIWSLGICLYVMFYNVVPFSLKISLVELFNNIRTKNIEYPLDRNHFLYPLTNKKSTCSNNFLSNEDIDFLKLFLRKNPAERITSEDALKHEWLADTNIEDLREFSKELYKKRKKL

COc1ccc(-c2cccc(NC(=O)c3cccc(Cl)c3)c2)cc1CN1CCCC1
active: growth inhibition [1] 66% | growth inhibition [4] 99%
inactive: inhibition [2] 45% | inhibition [3] 1% | outcome [5] | outcome [6] | outcome [7] | outcome [8]

Cc1ccccc1C1CCN(C2CCC(NC(=O)/C=C/c3cccc(Cl)c3)CC2)CC1 (stereo not given)
inactive: growth inhibition [1] 34% | inhibition [3] -3% | outcome [5] | outcome [6] | outcome [7] | outcome [8]
active: inhibition [2] 70% | growth inhibition [4] 98%

COc1cc(Cc2cnc(N)nc2N)c2ccsc2c1OC
inactive: growth inhibition [1] 4% | inhibition [2] 5% | inhibition [3] 0% | outcome [5] | outcome [6] | outcome [7] | outcome [8]
active: growth inhibition [4] 92%

CC(=O)Nc1ccc(C(=O)Nc2cccc(-c3ccc(-c4nc5ccc(C(F)(F)F)cc5[nH]4)s3)c2)cn1
active: growth inhibition [1] 98% | growth inhibition [4] 100%
inactive: inhibition [2] 42% | inhibition [3] 3% | outcome [5] | outcome [6] | outcome [7] | outcome [8]

COC(=O)c1ccccc1COc1ccc(CC2(NC(=O)[C@H](Nc3ccc(C#N)c4ccccc34)C(C)(C)C)CCCC2)cc1
inactive: inhibition [2] 1% | inhibition [3] 2% | outcome [5] | outcome [6] | outcome [7] | outcome [8]
active: growth inhibition [1] 82% | growth inhibition [4] 95%

O=C(NCCc1ccccc1)N(Cc1ccc(-c2cccc(CN3CCNCC3)c2)cc1)C1CCN(Cc2ccccc2)CC1
active: growth inhibition [4] 90%
inactive: growth inhibition [1] 29% | inhibition [2] 27% | inhibition [3] -1% | outcome [5] | outcome [6] | outcome [7] | outcome [8]

CC(=O)Nc1ncc(C(=O)Nc2ccc(-c3cccc(-c4nc5ccc(F)cc5[nH]4)c3)cc2)s1
inactive: inhibition [2] 47% | inhibition [3] -3% | outcome [5] | outcome [6] | outcome [7] | outcome [8]
active: growth inhibition [1] 85% | growth inhibition [4] 102%

Clc1ncnc2scc(-c3ccc(Br)cc3)c12
inactive: inhibition [2] -3% | inhibition [3] -2% | outcome [5] | outcome [6] | outcome [7] | outcome [8]
active: growth inhibition [1] 96% | growth inhibition [4] 95%

O=S(=O)(c1ccc(OCc2ccc(Cl)cc2)cc1)c1cc2c(cc1OCc1ccccc1)CCN(CC1CC1)CC2
active: growth inhibition [4] 82%
inactive: growth inhibition [1] -2% | inhibition [2] 19% | inhibition [3] -3% | outcome [5] | outcome [6] | outcome [7] | outcome [8]

COc1cc2ncnc(NCCc3ccccc3Cl)c2cc1OC
inactive: growth inhibition [1] 11% | inhibition [2] 0% | inhibition [3] 3% | outcome [5] | outcome [6] | outcome [7] | outcome [8]
active: growth inhibition [4] 88%

O=C(CC1NC(=O)c2ccccc21)Nc1ccc(-c2cccc(-c3nc4ccc(C(F)(F)F)cc4[nH]3)c2)cc1 (stereo not given)
active: inhibition [2] 69% | growth inhibition [4] 95%
inactive: growth inhibition [1] 36% | inhibition [3] -4% | outcome [5] | outcome [6] | outcome [7] | outcome [8]

O=[N+]([O-])c1ccc2nc(Nc3ccc(Cl)c(Cl)c3)c(Nc3ccc(Cl)c(Cl)c3)nc2c1
inactive: inhibition [2] 1% | inhibition [3] 3% | outcome [5] | outcome [6] | outcome [7] | outcome [8]
active: growth inhibition [1] 99% | growth inhibition [4] 101%

FC(F)(F)c1ccc2nc(-c3cccc(-c4cccc(CNCCN5CCNCC5)c4)c3)[nH]c2c1
active: growth inhibition [4] 92%
inactive: growth inhibition [1] 18% | inhibition [2] 29% | inhibition [3] 4% | outcome [5] | outcome [6] | outcome [7] | outcome [8]

NC1=NC(Cc2ccccc2)(c2ccncc2)C(=O)N1CCCc1ccccc1 (stereo not given)
inactive: growth inhibition [1] 1% | inhibition [2] 1% | inhibition [3] 3% | outcome [5] | outcome [6] | outcome [7] | outcome [8]
active: growth inhibition [4] 86%

CN(C)CCN(C)Cc1ccc(-c2ccc(NC(=O)c3cccc(Cl)c3)cc2)cc1
active: growth inhibition [1] 54% | inhibition [2] 50% | growth inhibition [4] 94%
inactive: inhibition [3] 1% | outcome [5] | outcome [6] | outcome [7] | outcome [8]

O=C(Nc1cccc(C(F)(F)F)c1)NC1CCN(c2ccnc3cc(Cl)ccc23)CC1
inactive: growth inhibition [1] 47% | inhibition [2] 13% | inhibition [3] -2% | outcome [5] | outcome [6] | outcome [7] | outcome [8]
active: growth inhibition [4] 101%

CCCCCCCCc1[nH]c(C)c(Br)c(=O)c1Br
active: growth inhibition [1] 95% | growth inhibition [4] 96%
inactive: inhibition [2] 2% | inhibition [3] 2% | outcome [5] | outcome [6] | outcome [7] | outcome [8]

O=C(Nc1ccc(Cl)cc1)c1cccc(S(=O)(=O)NC2CCN(CC3CCCCC3)C2)c1 (stereo not given)
inactive: growth inhibition [1] 41% | inhibition [3] -2% | outcome [5] | outcome [6] | outcome [7] | outcome [8]
active: inhibition [2] 80% | growth inhibition [4] 90%

Cc1cc(NCCC(=O)Nc2ccccc2)nc(NCCc2ccc(F)cc2)n1
active: growth inhibition [4] 101%
inactive: growth inhibition [1] 43% | inhibition [2] 26% | inhibition [3] 2% | outcome [5] | outcome [6] | outcome [7] | outcome [8]

CCNc1cc(C(=O)N[C@@H](Cc2ccccc2)[C@H](O)CNC2CCC(C)(C)C2)cc(N2CCCCS2(=O)=O)c1 (stereo not given in full)
inactive: inhibition [2] 3% | inhibition [3] 6% | outcome [5] | outcome [6] | outcome [7] | outcome [8]
active: growth inhibition [1] 98% | growth inhibition [4] 96%
